This is a sample that favours compounds with a hit; in the whole collection about 11% have one here.
ALDH1A1 block: qHTS Assay for Inhibitors of Aldehyde Dehydrogenase 1 (ALDH1A1); Purified ALDH1A1, NADH fluorescence, propionaldehyde substrate; hit rate 7.3% among 220,000; Potency, µM (top dose mostly 75.3 µM), for inactives: at the highest dose activity, negative = inhibition, most hits filed as inhibitors; active means well fitted inhibition curve with a large enough effect, not every such curve was filed as active; inconclusive means small, poorly fitted or top-dose-only effect, or another doubt; inactive means no such curve, though single readings can be large or run the other way;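 further: potency means the concentration at half of the fitted maximal effect; plate controls were no enzyme wells and a reference inhibitor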
Target sequence (P00352 whole entry, looked up): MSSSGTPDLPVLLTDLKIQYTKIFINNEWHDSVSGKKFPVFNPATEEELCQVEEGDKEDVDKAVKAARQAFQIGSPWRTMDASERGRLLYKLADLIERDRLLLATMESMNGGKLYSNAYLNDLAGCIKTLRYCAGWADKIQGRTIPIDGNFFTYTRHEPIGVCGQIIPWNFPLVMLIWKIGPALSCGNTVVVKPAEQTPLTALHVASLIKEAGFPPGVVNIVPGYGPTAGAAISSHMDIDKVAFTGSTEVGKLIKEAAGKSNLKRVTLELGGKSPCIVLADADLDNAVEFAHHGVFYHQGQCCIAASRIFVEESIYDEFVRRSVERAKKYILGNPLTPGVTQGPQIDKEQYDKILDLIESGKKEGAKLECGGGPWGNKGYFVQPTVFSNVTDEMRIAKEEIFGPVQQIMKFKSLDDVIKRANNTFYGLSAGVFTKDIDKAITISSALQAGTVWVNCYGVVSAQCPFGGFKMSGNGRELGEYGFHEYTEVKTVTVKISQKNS
IMPase Li cell: qHTS Assay for Identifying the Cell-Membrane Permeable IMPase Inhibitors: Potentiation with Lithium | CHO-M1 cells, IP1 TR-FRET (IP-One), carbachol + lithium | Potency, µM (series often up to 59.4 µM), for the others: at the highest dose activity, negative = IMPase inhibition, actives largely listed as inhibitors | hit rate 0.35% among 210,000 | AID 1457, 2008;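 further: IP1 builds up when IMPase is blocked and the TR-FRET signal falls; potency means the concentration at half of the fitted maximal effect; plate controls were basal vehicle for no effect and high inhibitor control for full effect; nearly all actives have a fitted effect of over 50% in size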
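Steps: plate 2000 CHO-M1 cells per well and culture 16–30 h; add compound and lithium; incubate 30 min, 37C; add d2-IP1 tracer and Eu cryptate anti-IP1 antibody in lysis buffer; read after 10 min at room temperature.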
ALOX12 inhib: qHTS Assay for Inhibitors of 12-hLO (12-human lipoxygenase); purified 12-hLO, xylenol orange hydroperoxide absorbance; Potency, µM (titrated, usually from 57.1 µM), without a hit: at the highest dose activity change, negative = inhibition, actives largely listed as inhibitors; hit rate 0.12% among 150,000; AID 1452, 2008; further: potency means the concentration at half of the fitted maximal effect; nearly all actives have a fitted effect of over 55% in size
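Lipoxygenase turnover measured by absorbance at 573 and 405 nm after Fe-XO development. Human 12hLO 150 nM, arachidonate 40 uM, pH 7.0 Hepes buffer with detergent; 15 min compound preincubation, 30 min reaction.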
HPGD block: qHTS Assay for Inhibitors of HPGD (15-Hydroxyprostaglandin Dehydrogenase). purified HPGD, NADH fluorescence kinetic, PGE2 substrate. Potency, µM, for the others: top-dose activity change, negative = inhibition, usual class: inhibitors. hit rate 4.3% among 150,000; active means well fitted inhibition curve with a large enough effect, not every such curve was filed as active; inconclusive means small, poorly fitted or top-dose-only effect, or another doubt; inactive means no such curve, though single readings can be large or run the other way; further: potency means the concentration at half of the fitted maximal effect
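NADH formation kinetics: reaction with 30 uM PGE2 and 1 mM NAD+ (final), 20 nM enzyme, Tris-HCl pH 8 with Tween 20, after 15 min compound preincubation at room temperature. Fluorescence change, last versus first of five reads.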
IMPase inh: qHTS Assay for Identifying the Cell-Membrane Permeable IMPase Inhibitors | Inositol monophosphatase 1 (Rattus norvegicus), P97697 | CHO-M1 cells, IP1 accumulation, HTRF TR-FRET ratio | inhibition (IP1 accumulation), % at 46.1 µM | 120,000 tested, under 10 active | AID 901, 2007; active means well fitted curve in the direction sought with a large enough effect in the signal ratio, not every such curve was filed as active; inconclusive means small, poorly fitted or top-dose-only effect, or a change in a side signal; inactive means no such curve, though single readings can be large or run the other way; the % refers to the signal ratio;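 further: cells stimulated with carbachol in lithium chloride buffer; plate controls were DMSO basal wells for no effect and reference inhibitor wells for full effect; higher means more IMPase inhibition seen as more IP1 and lower FRET ratio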
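Seeded CHO-M1 cells were dosed with compound at up to 46 uM, stimulated with carbachol for 30 min, then lysed in IP-One detection reagents. Higher IP1 lowers the TR-FRET signal.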
PNC assembly inh: High Content Assay for Compounds that inhibit the Assembly of the Perinucleolar Compartment; PC3M PTB-GFP, PNC prevalence imaging, 16 h; stronger effect = lower value; activity change (PNC), negative = inhibition, % at 10 µM; hit rate 3.1% among 140,000; AID 2417, 2010;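 active means readout at or below -70, meaning at least 70% loss of cells showing the perinucleolar compartment, a nuclear body marking cancer cells; inconclusive means readout between -30 and a set limit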;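 further: plate controls were DMSO wells for no effect and camptothecin positive control wells for full effect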
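Read-out is percentage of cells bearing a perinucleolar compartment, from automated 20x imaging of fixed, Hoechst-stained PC3M PTB-GFP cells. Cells were seeded 4 h, then exposed 16 h to compound (23 nl of library stock) in duplicate plates.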
An asterisk follows results filed as active; ? = inconclusive; nt = no result given; [ ] = remark or other dose. Unless noted, the call rests on the fitted dose curve; in most records, active means well fitted curve in the direction sought with a large enough effect; inconclusive means small, poorly fitted or top-dose-only effect, or another doubt; inactive means no such curve, though single readings can be large; an effect the other way counts as inactive or inconclusive. Unless noted, on the % scale 0 is the no-effect control and ±100 the full control effect.

SMILES	ALDH1A1 block	IMPase Li cell	ALOX12 inhib	HPGD block	IMPase inh	PNC assembly inh
Cc1ccc(-n2c(=O)c3ccc(C(=O)NCc4ccco4)cc3n(CC(=O)Nc3ccccc3C(F)(F)F)c2=O)cc1	nt	nt	nt	nt	0	nt
CCCCNC(=O)[C@@H]1Cc2ccccc2N1C(=O)[C@H](N)CC	?	16%	-1%	-10%	6	nt
CCC1C/C(=C/c2ccco2)C(=O)/C(=C/c2ccco2)C1 (configuration not stated)	?	16%	-16%	-10%	7	-119*
Cc1ccc(C)c(N2C(=O)c3ccc(C(=O)OCC(=O)c4c(N)n(C)c(=O)n(C)c4=O)cc3C2=O)c1	20µM*	4%	1%	-19%	nt	48
Cc1cccc2sc(NC(=O)C3CCCN(S(=O)(=O)c4cccc5nonc45)C3)nc12 (configuration not stated)	3%	7%	0%	-13%	-2	-100*
COC(=O)c1c(NC(=S)NC(=O)c2ccco2)sc2c1CCCC2	?	1%	-3%	-12%	6	-12
O=C(NCc1ccc2c(c1)OCO2)c1ccc(CSCc2cccc(Cl)c2)o1	-6%	2%	-7%	-23%	nt	-25
Cc1cccn2c(=O)c3cc(C(=O)NCc4ccccc4)c(=N)n(CCOCCO)c3nc12	nt	nt	nt	nt	-4	nt
COc1ccc(C(=O)NC(=S)NNC(=O)c2cnccn2)cc1OC	28µM*	10%	-1%	-19%	0	?
COc1cc(C(c2c(C)[nH][nH]c2=O)c2c(C)[nH][nH]c2=O)ccc1OS(=O)(=O)c1ccccc1	1.6µM*	21%[38.3 µM]	-3%	-8%	-2	11
C/C(=N\Nc1ccc(F)cc1F)c1ccc(N2CCOCC2)cc1	16µM*	19%	nt	nt	nt	nt
O=C(NC1CCCCCC1)c1cccs1	?	28%[38.3 µM]	6%	25µM*	-2	?
CCOC(=O)N1CCN(C(=O)c2ccc3c(c2)sc2nc(-c4ccc(OC)cc4)cn23)CC1	?	20%	-1%	-23%	2	18
COc1ccc(C2CC(=O)c3c([nH]c(C(=O)OCc4ccccc4)c3C)C2)cc1 (configuration not stated)	nt	nt	nt	nt	3	nt
CC(CC(=O)NCC1CCCO1)c1ccccc1 (configuration not stated)	15%	-3%	-4%	16µM*	-3	74
Cc1ccc(S(=O)(=O)n2nc(-c3ccco3)nc2SCc2ccccc2)cc1	22µM*	12%	-4%	25µM*	0	?
COC(=O)[C@@]1(Cc2ccc(F)cc2)[C@H]2c3cc(C(=O)N(C)C)n(Cc4ccc(C)o4)c3C[C@H]2CN1C(=O)c1ccccc1	-8%	13%	-7%	18µM*	nt	nt
O=C(c1cccc(F)c1)N1CCC2(CCCN(c3ccccn3)C2)CC1	?	16%	1%	-18%	nt	nt
COc1ccc(C2NC(=S)N(c3ccccc3)C(C)=C2C(=O)Nc2ccccc2)cc1 (configuration not stated)	2µM*	-8%[38.3 µM]	?	-16%	-2	-13
O=C(CSc1nnc2ccccn12)Nc1ccc(S(=O)(=O)N2CCOCC2)cc1	25µM*	15%	nt	nt	nt	nt
c1ccc(CSc2nnc(SCc3ccccn3)s2)nc1	9%	11%[38.3 µM]	-4%	-4%	9	-20
CC[N+](CC)(CC)CC[C@](O)(c1ccccc1)C1CCCCC1	-3%[20.9 µM]	27%	3%[25.6 µM]	-6%	16[20.6 µM]	nt
CC1CCCCC1NC(=O)c1ccc2c(c1)[nH]c(=O)n2C1CCCC1 (configuration not stated)	14µM*	-19%[38.3 µM]	-1%	-10%	15	-8
COC(=O)c1ccc(-n2nnnc2SCc2ccccc2OC)cc1	14µM*	21%[38.3 µM]	-7%	-24%	8	10
CCN(CC)S(=O)(=O)c1ccc(S(=O)(=O)Nc2ccc3c(c2)oc2ccccc23)cc1	?	41%[38.3 µM]	0%	-17%	-3	-27
Cc1cc(C)n(-c2ccc(OCC(=O)O)nn2)n1	?	-1%[38.3 µM]	5%	-14%	2	-115*
